# Compound activity: PubChem, National Center for Advancing Translational Sciences (NCATS)
# A selection: hits, their analogues and other compounds. The true share with any hit is near 19%.
# TDP1 cell CPT: growth inhibition of DT40 Tdp1-/-;hTDP1 cells with camptothecin (screen for TDP1 inhibitors); Potency, µM (doses to about 46.2 µM), for inactives: at the top dose activity change, negative = growth inhibition, most hits filed as inhibitors; 420,000 tested, 12% active; chicken DT40 Tdp1-/-;hTDP1 cells + 20 nM CPT, ATP luminescence, 48 h; note: potency is the fitted concentration of half-maximal effect; % is set by controls: 0 for no effect and ±100 for the full control effect; nearly all actives have a fitted effect of over 55% in size
#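 Chicken DT40 Tdp1-/- cells stably complemented with human TDP1 were seeded at 400 cells/well in medium containing 20 nM camptothecin, exposed to pin-transferred compounds, and grown at 37 °C for at least 48 hr. Viability was read as ATP luminescence.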
# MCF10A rerep: inducers of DNA re-replication in MCF 10A breast cells; MCF 10A DNA re-replication, Hoechst nuclear intensity, 48 h; Potency, µM (top dose mostly 46.1 µM), inactives show at the top dose activity, positive = re-replication, hits mostly activators; 350,000 tested, 2.9% active; AID 624296; note: potency is the fitted concentration of half-maximal effect; % of control where 0% means no effect; nearly all actives have a fitted effect of over 50% in size
# IL-1B inflam inh: inhibitors of inflammasome signaling (IL-1 beta secretion). THP-1 LPS/ATP IL-1B secretion, AlphaLISA, 16 h; hits give low values. activity change, % at 57.5 µM. 360,000 tested, 4.7% active. AID 743279; in the data active = activity change below about -50%; inconclusive = mostly about -30% to -49%; note: % is set by controls: 0 for no effect and ±100 for the full control effect
#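 Secreted IL-1B measured by AlphaLISA bead assay after 16 h compound exposure of THP-1 cells; compounds (final up to 57.5 uM) added 1 h before LPS (250 ng/mL) and ATP (1.25 mM) stimulation; lower signal means less secretion.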
# Chronic BCR inh: inhibitors of chronic active B-cell receptor signaling; ABC-DLBCL IkBa-CBG/CBR reporter, luminescence ratio, 4 h; Potency, µM (doses to about 46.1 µM), without a hit: top-dose activity change, negative = inhibition, hits mostly inhibitors; 340,000 tested, 0.05% active; active = well fitted inhibition curve with a large enough effect in the signal ratio, with a control signal flat, not every such curve was filed as active; inconclusive = small, poorly fitted or top-dose-only effect, or effect the other way, or a change in a side signal; the % refers to the signal ratio;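 note: potency is the fitted concentration of half-maximal effect; plate controls were basal doxycycline-induced cells for no effect and cells given 10 µM MG132 for full effect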
#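 Compounds up to 46 uM were incubated four hours with TMD8 cells whose green CBG68 luciferase is fused to IkappaBalpha; red CBR luminescence normalised the signal, and concentration-effect curves were fitted to fusion, red and ratio data.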
# SW480 rerep: DNA re-replication induction in SW480 cells; 340,000 tested, 1.8% active; SW480 DNA re-replication, Hoechst DNA content imaging, 48 h; Potency, µM (top dose mostly 46.1 µM), for inactives: at the highest dose re-replication activation, actives largely listed as activators; AID 624297; note: potency is the fitted concentration of half-maximal effect; % of control where 0% means no effect; nearly all actives have a fitted effect of over 55% in size
#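 Readout is total intensity of Hoechst-stained nuclei, excited at 405 nm and collected at 500-530 nm. Compound treatment lasted 48 hr at 37 C in 5% CO2 before staining.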
# TDP1 cell noCPT: qHTS for Inhibitors of human tyrosyl-DNA phosphodiesterase 1 (TDP1): qHTS in cells in absence of CPT; DT40 Tdp1-/- hTDP1 cells, no CPT, ATP luminescence, 48 h; Potency, µM (titrated, usually from 46.2 µM), for inactives: at the highest dose activity change, negative = growth inhibition, most hits filed as inhibitors; 420,000 tested, 15% active; note: potency is the fitted concentration of half-maximal effect; % is set by controls: 0 for no effect and ±100 for the full control effect; nearly all actives have a fitted effect of over 55% in size
#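 Seeded 400 DT40-hTDP1 cells/well (vehicle DMSO, no 20 nM CPT); pinned compounds; ≥48 hr at 37 °C; CellTiter-Glo luminescence as viability measure.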
# * marks the source's active call; other numbers are inactive results; ? = inconclusive; . = no result given; ! = repeats disagree. Unless noted, calls come from the whole dose curve; as a rule, active = well fitted curve in the direction sought with a large enough effect; inconclusive = small, poorly fitted or top-dose-only effect, or another doubt; inactive = no such curve, though single readings can be large; an effect the other way counts as inactive or inconclusive.
SMILES,TDP1 cell CPT,MCF10A rerep,IL-1B inflam inh,Chronic BCR inh,SW480 rerep,TDP1 cell noCPT
O=C(Nc1ccnc(-c2cccnc2)n1)c1cccs1,?,?,0.0,3.3%,-30.8%,-28.4%
COc1ccc(C=NNC(=O)c2ccccc2NS(=O)(=O)c2cccs2)cc1O,-2.4%,-6.7%,9.1,-2.6%,-8.4%,-4.9%
COc1ccc(N2CCN(C(=O)CSc3nc(-c4ccccc4)no3)CC2)cc1,-3.1%,.,.,.,.,-16.1%
CS(=O)(=O)Nc1ccccc1-c1ccc2nccn2c1,-11.6%,.,24.1,.,.,-12.8%
O=C(Nc1ccccc1Cl)Nc1ccccc1Cl,-19.2%,-3.3%,6.9,?,15.3%,?
Cc1nncn1-c1ccc(C(=O)Nc2cc(F)ccc2F)cc1,2.9%,.,.,.,.,-28.0%
CC(=O)c1ccccc1NC(=O)COC(=O)c1c(C)nn(-c2ccccc2)c1C,?,?,?,-5.6%,-0.6%,14.6µM*
Cc1ccc(C)c(NC(=O)c2cccc(Oc3ccc([N+](=O)[O-])cc3Cl)c2)c1,?,5.7%,?,1.9%,22.0%,16.4µM*
Cc1cccc(-c2noc(CN(C(=O)CCc3ccccc3)C(C)C)n2)c1,29.1µM*,-3.6%,-14.8,-2.3%,2.5%,?
COc1ccc(CNC(=O)C2CCN(S(=O)(=O)c3c(C)noc3/C=C/c3ccccc3F)CC2)cc1,?,.,.,.,.,-15.6%
Cc1ccc(S(=O)(=O)c2nc(-c3ccccc3Br)oc2N(C)C)cc1,20.6µM*,?,14.9,.,?,?
O=C(O)c1ccccc1N=Nc1ccc(O)cc1,25.9µM*,?,-27.6,.,1.16µM*,14.6µM*
Cc1ccc(NC(=O)CSc2ccc(-c3ccccn3)nn2)cc1,?,3.2%,122.2,1.3%,-1.7%,?
O=C(Nc1ccc(Nc2ccccc2)cc1)c1ccc(F)cc1,?,-0.7%,-10.4,-10.3%,-2.9%,20.6µM*
Oc1c(CN2CCCCC2)cc(COCc2ccccc2)c2cccnc12,4.11µM*,16.4µM*,-105.0*,?,3.16µM*,4.61µM*
COc1ccc(Cl)cc1N(C)C(=O)CCc1nc(-c2ccc(C)cc2)no1,18.4µM*,9.6%,-3.2,?,-5.0%,23.1µM*
CCOC(=O)c1ccc(N2C(=O)c3n[nH]c(-c4cccs4)c3C2c2ccc(C(C)C)cc2)cc1 (centres undefined),?,.,.,.,.,16.4µM*
CCN(CC)S(=O)(=O)c1ccc(Nc2nc3ccccc3n3nnnc23)cc1,23.1µM*,?,2.9,?,15.4%,16.4µM*
N#C/C(=C\c1cccnc1)c1nc2ccccc2[nH]1,?,?,17.1,?,?,5.8µM*
N=c1c2c(-c3ccccc3)c(-c3ccccc3)n(Cc3ccco3)c2ncn1CCCO,13µM*,?,.,?,?,23.1µM*
CCOc1ccc2c(c1)C(c1ccc(C)cc1)=NNC(c1ccc(OC)cc1)=N2,?,-9.6%,?,-26.7%,?,-28.1%
CC(C)(C)S(=O)(=O)/C(C#N)=C/c1cccn1S(=O)(=O)c1ccccc1,-8.8%,.,22.4,.,.,23.1µM*
COc1ccc(CCn2c(=N)c(C(=O)NCCN3CCOCC3)cc3c(=O)n4ccccc4nc32)cc1OC,?,5.4%,-28.6,?,-7.8%,-17.0%
Cc1cnc(NC(=O)NCC2CCCC(CNC(=O)Nc3ncc(C)s3)C2)s1 (centres undefined),?,?,-98.1*,?,15.8%,?
CCc1ccccc1NC(=O)c1nnn(-c2ccc(F)cc2)c1C,-17.1%,.,.,.,.,?
SMILES,TDP1 cell CPT,MCF10A rerep,IL-1B inflam inh,Chronic BCR inh,SW480 rerep,TDP1 cell noCPT
CCCCC[C@@H](C)N1C[C@@H](COCc2ccccc2)Oc2cc(N3CC[C@H](O)C3)ccc2S1(=O)=O,?,.,-3.4,.,.,16.4µM*
Cc1ccc2c(c1)C1CN(C)CCC1N2C(=O)c1ccc(Cl)c(S(=O)(=O)N2CCOCC2)c1 (centres undefined),5.3%,13.0%,-13.0,-12.9%,-2.2%,-2.4%
Cn1cccc1C(=O)N1CCC2(CC1)CCN(c1ccc(-c3ccccc3)cc1)CC2,9.2µM*,.,.,.,.,8.2µM*
CC1Nc2ncnc(N3CCc4ccccc4C3)c2N(Cc2ccc(Br)cc2)C1=O (centres undefined),16.4µM*,?,?,?,?,23.1µM*
COc1cc(C(=O)NCC(c2ccc(N(C)C)cc2)N2CCCC2)cc(OC)c1OC (centres undefined),18.4µM*,.,.,.,.,?
O=C(NC1CCCC1)c1cccc(S(=O)(=O)N2CCCCC2)c1,-8.2%,8.5%,-12.5,-4.5%,-0.7%,-23.6%
Cc1ccc(CNC(=O)c2cc3ccccc3oc2=O)cc1,-3.2%,1.9%,-2.0,.,-6.2%,-26.9%
CC(C)C(OC(=O)c1cccs1)C(=O)NCc1ccccc1 (centres undefined),-16.2%,-2.5%,-8.9,8.8%,-2.3%,-7.1%
Cc1nc2cc(C(=O)OCC(=O)NC3CCS(=O)(=O)C3)ccc2n1-c1ccccc1 (centres undefined),-1.6%,-24.7%,-8.4,9.8%,-49.5%,-13.3%
